Source: the supplement of paper PMC10849652
About 7,900 targets were measured; listed, in parts, are those with a hit and a random draw of the rest. About 0.6% of all pairs of compound and target were hits.

Columns and labels:
Assay in all cases: log2 fold change, soluble protein after heating vs DMSO (PISA); higher = thermal stabilisation; K562 cells, 10 uM, 30 min; active = over 0.2 and 3.5 SD of the protein, either way, in both replicates (recomputed)
IRAK-1-4 Inhibitor I = compound: C1COCCN1CCN2C3=CC=CC=C3N=C2NC(=O)C4=CC(=CC=C4)[N+](=O)[O-] [IRAK-1-4 Inhibitor I]
How it was run: (§1)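 K562 cells at 2×10^6 cells/mL were treated for 30 min with 10 μM compound, and aliquots were heated for 3 min over 48°C-58°C before pooling. Extraction used PBS with 0.5% NP-40 at 4°C, and soluble protein was the supernatant after 21,000xg for 90 min, measured by TMTpro 16plex LC-MS/MS with channel sums equalised. Thermal stability values, relative to control samples and from duplicates, are log2 fold changes.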

ibrutinib = compound: C=CC(=O)N1CCC[C@@H](n2nc(-c3ccc(Oc4ccccc4)cc3)c3c(N)ncnc32)C1 [ibrutinib]
How it was run: as §1

[1] = compound: CC(=O)c1cnc2ccc(-c3cc(Cl)c(O)c(Cl)c3)nc2c1N[C@H]1CC[C@H](CN(C)C)CC1
How it was run: as §1

ralimetinib = compound: CC(C)(C)Cn1c(N)nc2ccc(-c3[nH]c(C(C)(C)C)nc3-c3ccc(F)cc3)nc21 [ralimetinib]
How it was run: as §1

[2] = compound: CC(C)(O)CC(=O)NCCn1ccc2ncnc(Nc3ccc(Oc4cccc(C(F)(F)F)c4)c(Cl)c3)c21
How it was run: as §1

[3] = compound: CC(C)C1=C2N=C(C=C(N2N=C1)NCC3=CC=CC=C3)NCCCCCCN
How it was run: as §1

[4] = compound: CC(C)C[C@@H](C=O)NC(=O)[C@H](CC(C)C)NC(=O)[C@H](CC(C)C)NC(=O)OCc1ccccc1
How it was run: as §1

pinometostat = compound: CC(C)N(C[C@H]1O[C@@H](n2cnc3c(N)ncnc32)[C@H](O)[C@@H]1O)[C@H]1C[C@@H](CCc2nc3cc(C(C)(C)C)ccc3[nH]2)C1 [pinometostat]
How it was run: as §1

[5] = compound: CC1=C(C(CC(=O)N1)C2=CC=C(C=C2)C(F)(F)F)C(=O)NC3=C(C=C4C(=C3)C=NN4)F
How it was run: as §1

[6] = compound: CC1=C(C2=C(C=C1)C(=O)C3=CC=CC=C3N2CCCN)C
How it was run: as §1

[7] = compound: CC1=C(C=C(C=C1)NC(=O)C2=CC(=CC=C2)C(C)(C)C#N)NC3=CC4=C(C=C3)N=CN(C4=O)C
How it was run: as §1

[8] = compound: CC1=C(C=C(C=C1)NC(=O)C2=CC(=CC=C2)N(C)C)NC(=O)C3=CC=C(C=C3)O
How it was run: as §1

[9] = compound: CC1=CC=C(C=C1)SC2=C3C=C(SC3=CN=C2)C(=O)N
How it was run: as §1

[10] = compound: CC1=NC(=CC=C1)C2=C(N=C(N2)C(C)(C)C)C3=CC4=NC=CN=C4C=C3
How it was run: as §1

Nexturastat A = compound: CCCCN(Cc1ccc(C(=O)NO)cc1)C(=O)Nc1ccccc1 [Nexturastat A]
How it was run: as §1

vemurafenib = compound: CCCS(=O)(=O)Nc1ccc(F)c(C(=O)c2c[nH]c3ncc(-c4ccc(Cl)cc4)cc23)c1F [vemurafenib]
How it was run: as §1

[11] = compound: CCCS(=O)(=O)Nc1ccc(F)c(C(=O)c2c[nH]c3ncc(Cl)cc23)c1F
How it was run: as §1

[12] = compound: CCCc1cc(C)[nH]c(=O)c1CNC(=O)c1cc(-c2ccnc(N3CCN(C)CC3)c2)cc2c1cnn2C(C)C
How it was run: as §1

givinostat = compound: CCN(CC)Cc1ccc2cc(COC(=O)Nc3ccc(C(=O)NO)cc3)ccc2c1 [givinostat]
How it was run: as §1

barasertib = compound: CCN(CCCOc1ccc2c(Nc3cc(CC(=O)Nc4cccc(F)c4)[nH]n3)ncnc2c1)CCOP(=O)(O)O [barasertib]
How it was run: as §1

Measured: log2 fold change

TRIP10 isoform 2 (UniProt Q15642)
inactive: IRAK-1-4 Inhibitor I 0.09 | ibrutinib -0.032 | [1] -0.078 | ralimetinib 0.143 | [2] 0.004 | [3] 0.204 | [4] -0.118 | pinometostat -0.027 | [5] 0.118 | [6] -0.01 | [7] -0.068 | [8] -0.04 | [9] 0.019 | [10] 0.046 | Nexturastat A 0.12 | vemurafenib 0.026 | [11] 0.177 | [12] 0.004 | givinostat 0.01 | barasertib 0.011

U2AF2 (UniProt P26368)
Chain of UniProt P26368 (P26368 whole entry, looked up): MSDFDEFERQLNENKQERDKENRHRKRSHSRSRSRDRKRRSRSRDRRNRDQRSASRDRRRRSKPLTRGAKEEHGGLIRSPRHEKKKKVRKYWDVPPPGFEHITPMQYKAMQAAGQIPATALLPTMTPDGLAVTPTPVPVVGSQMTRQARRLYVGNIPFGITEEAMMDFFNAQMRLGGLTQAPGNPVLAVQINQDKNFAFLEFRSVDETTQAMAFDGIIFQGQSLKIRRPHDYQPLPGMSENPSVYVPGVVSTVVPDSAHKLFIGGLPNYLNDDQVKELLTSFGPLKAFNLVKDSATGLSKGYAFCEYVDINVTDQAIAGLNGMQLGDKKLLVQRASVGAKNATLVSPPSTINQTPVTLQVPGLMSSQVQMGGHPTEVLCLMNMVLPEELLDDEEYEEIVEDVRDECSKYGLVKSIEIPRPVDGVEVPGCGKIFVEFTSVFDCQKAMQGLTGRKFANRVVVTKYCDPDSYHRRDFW
active: [1] -0.313
inactive: IRAK-1-4 Inhibitor I -0.069 | ibrutinib 0.029 | ralimetinib 0.03 | [2] -0.011 | [3] -0.102 | [4] 0.028 | pinometostat 0.03 | [5] -0.04 | [6] 0.192 | [7] -0.076 | [8] 0.005 | [9] -0.066 | [10] 0.047 | Nexturastat A -0.048 | vemurafenib 0.031 | [11] 0.001 | [12] -0.028 | givinostat 0.002 | barasertib -0.015

WDR43 (UniProt Q15061)
Chain of UniProt Q15061 (Q15061 whole entry, looked up): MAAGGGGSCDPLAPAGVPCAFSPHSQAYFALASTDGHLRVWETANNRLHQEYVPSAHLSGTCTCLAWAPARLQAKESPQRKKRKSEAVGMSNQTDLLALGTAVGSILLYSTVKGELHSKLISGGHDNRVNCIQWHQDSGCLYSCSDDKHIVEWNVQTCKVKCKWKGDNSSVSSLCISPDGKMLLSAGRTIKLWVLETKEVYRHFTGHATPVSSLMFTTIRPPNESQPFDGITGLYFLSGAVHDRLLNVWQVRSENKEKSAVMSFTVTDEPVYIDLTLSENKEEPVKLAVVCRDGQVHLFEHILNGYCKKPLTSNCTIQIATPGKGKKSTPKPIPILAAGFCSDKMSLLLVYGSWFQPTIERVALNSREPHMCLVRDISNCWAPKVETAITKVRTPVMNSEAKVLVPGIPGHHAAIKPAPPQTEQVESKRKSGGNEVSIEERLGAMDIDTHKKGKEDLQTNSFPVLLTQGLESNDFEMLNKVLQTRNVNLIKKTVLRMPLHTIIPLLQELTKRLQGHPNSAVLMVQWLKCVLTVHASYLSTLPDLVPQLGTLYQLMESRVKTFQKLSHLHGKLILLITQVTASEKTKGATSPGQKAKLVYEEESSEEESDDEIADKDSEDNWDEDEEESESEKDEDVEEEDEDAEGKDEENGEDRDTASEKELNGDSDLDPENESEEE
active: [6] 0.222
inactive: IRAK-1-4 Inhibitor I 0.023 | ibrutinib 0.019 | [1] 0.012 | ralimetinib -0.088 | [2] -0.003 | [3] 0.199 | [4] -0.039 | pinometostat -0.035 | [5] 0.009 | [7] -0.015 | [8] 0.018 | [9] 0.009 | [10] -0.001 | Nexturastat A -0.097 | vemurafenib -0.027 | [11] 0.012 | [12] -0.061 | givinostat -0.007 | barasertib -0.033

TRAPPC11 (UniProt Q7Z392)
inactive: IRAK-1-4 Inhibitor I -0.007 | ibrutinib 0.001 | [1] -0.048 | ralimetinib 0.034 | [2] -0.063 | [3] -0.064 | [4] 0.012 | pinometostat 0.032 | [5] -0.048 | [6] 0.028 | [7] 0.098 | [8] 0.01 | [9] -0.014 | [10] -0.053 | Nexturastat A 0.046 | vemurafenib 0.033 | [11] 0.025 | [12] -0.012 | givinostat 0.037 | barasertib 0.025

UBE2Q1 (UniProt Q7Z7E8)
Chain of UniProt Q7Z7E8 (Q7Z7E8 whole entry, looked up): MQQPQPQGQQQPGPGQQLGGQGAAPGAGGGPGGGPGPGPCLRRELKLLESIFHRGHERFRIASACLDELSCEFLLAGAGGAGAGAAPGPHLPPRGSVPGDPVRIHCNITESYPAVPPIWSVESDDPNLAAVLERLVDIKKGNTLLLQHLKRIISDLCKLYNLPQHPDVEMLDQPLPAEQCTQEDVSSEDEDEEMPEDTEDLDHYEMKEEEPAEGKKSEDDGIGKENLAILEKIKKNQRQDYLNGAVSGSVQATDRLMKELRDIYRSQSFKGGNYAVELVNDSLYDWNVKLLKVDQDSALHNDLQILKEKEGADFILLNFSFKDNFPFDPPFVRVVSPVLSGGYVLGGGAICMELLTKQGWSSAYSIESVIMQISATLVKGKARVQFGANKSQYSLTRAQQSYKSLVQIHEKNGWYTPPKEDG
inactive: IRAK-1-4 Inhibitor I 0.024 | ibrutinib -0.012 | [1] 0.029 | ralimetinib -0.015 | [2] -0.062 | [3] -0.192 | [4] -0.11 | pinometostat 0.005 | [5] -0.01 | [6] -0.006 | [7] 0.093 | [8] -0.041 | [9] -0.003 | [10] -0.037 | Nexturastat A 0.008 | vemurafenib 0.011 | [11] 0.114 | [12] -0.031 | givinostat 0.022 | barasertib 0.068

TP53BP1 isoform 2 (UniProt Q12888)
active: [6] -0.337
inactive: IRAK-1-4 Inhibitor I -0.059 | ibrutinib -0.046 | [1] -0.002 | ralimetinib 0.056 | [2] -0.024 | [3] -0.089 | [4] 0.019 | pinometostat 0.021 | [5] 0.003 | [7] -0.02 | [8] -0.032 | [9] 0 | [10] -0.022 | Nexturastat A 0.045 | vemurafenib 0 | [11] 0.02 | [12] 0.056 | givinostat 0.019 | barasertib 0.022

USP7 (UniProt Q93009)
Chain of UniProt Q93009 (Q93009 whole entry, looked up): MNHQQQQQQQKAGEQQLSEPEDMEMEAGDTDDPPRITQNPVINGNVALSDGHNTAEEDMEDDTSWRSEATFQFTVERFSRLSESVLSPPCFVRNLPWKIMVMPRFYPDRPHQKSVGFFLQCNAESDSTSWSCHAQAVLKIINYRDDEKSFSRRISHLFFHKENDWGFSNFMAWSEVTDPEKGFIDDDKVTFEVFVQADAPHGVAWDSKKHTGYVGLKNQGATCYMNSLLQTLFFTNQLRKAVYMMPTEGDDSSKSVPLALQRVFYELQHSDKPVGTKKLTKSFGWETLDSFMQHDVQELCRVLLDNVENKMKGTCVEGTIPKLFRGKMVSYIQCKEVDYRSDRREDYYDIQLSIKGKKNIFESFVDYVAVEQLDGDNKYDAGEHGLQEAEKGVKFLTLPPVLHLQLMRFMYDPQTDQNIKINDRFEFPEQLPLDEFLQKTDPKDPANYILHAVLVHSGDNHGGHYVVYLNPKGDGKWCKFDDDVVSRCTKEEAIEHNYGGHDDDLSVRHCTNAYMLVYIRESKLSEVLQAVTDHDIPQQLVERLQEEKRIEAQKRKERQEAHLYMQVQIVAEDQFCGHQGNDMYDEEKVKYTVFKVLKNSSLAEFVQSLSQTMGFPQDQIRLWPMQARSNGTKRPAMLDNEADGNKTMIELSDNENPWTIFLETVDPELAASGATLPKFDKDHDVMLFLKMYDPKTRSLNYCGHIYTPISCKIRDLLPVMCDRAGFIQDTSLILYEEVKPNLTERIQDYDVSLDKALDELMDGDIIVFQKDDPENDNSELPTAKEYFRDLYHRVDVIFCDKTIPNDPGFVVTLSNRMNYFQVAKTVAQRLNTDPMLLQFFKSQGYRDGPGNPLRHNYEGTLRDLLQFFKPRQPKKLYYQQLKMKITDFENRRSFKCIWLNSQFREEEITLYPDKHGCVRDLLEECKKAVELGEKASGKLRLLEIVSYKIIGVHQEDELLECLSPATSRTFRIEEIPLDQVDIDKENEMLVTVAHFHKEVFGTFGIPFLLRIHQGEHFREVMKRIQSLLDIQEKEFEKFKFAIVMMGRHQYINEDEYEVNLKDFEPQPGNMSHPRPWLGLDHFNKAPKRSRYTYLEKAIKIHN
inactive: IRAK-1-4 Inhibitor I -0.102 | ibrutinib -0.021 | [1] -0.078 | ralimetinib 0 | [2] -0.172 | [3] -0.198 | [4] 0.012 | pinometostat 0.024 | [5] 0 | [6] 0.17 | [7] 0.054 | [8] -0.046 | [9] 0.007 | [10] 0.012 | Nexturastat A 0.015 | vemurafenib 0.036 | [11] 0.068 | [12] 0 | givinostat 0.083 | barasertib 0.073

TUBAL3 (UniProt A6NHL2)
Chain of UniProt A6NHL2 (A6NHL2 whole entry, looked up): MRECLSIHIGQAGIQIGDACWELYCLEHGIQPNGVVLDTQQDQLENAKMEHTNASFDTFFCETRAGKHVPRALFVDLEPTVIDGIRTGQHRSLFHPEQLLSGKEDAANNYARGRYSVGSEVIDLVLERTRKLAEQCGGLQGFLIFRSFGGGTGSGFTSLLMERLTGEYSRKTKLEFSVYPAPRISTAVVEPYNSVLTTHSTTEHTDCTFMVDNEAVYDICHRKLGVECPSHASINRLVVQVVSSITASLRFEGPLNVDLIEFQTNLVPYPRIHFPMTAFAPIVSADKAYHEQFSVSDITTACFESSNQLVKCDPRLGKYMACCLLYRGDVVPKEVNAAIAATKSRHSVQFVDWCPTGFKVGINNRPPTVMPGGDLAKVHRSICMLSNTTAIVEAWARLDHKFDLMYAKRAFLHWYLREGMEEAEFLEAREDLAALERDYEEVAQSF
inactive: IRAK-1-4 Inhibitor I -0.046 | ibrutinib -0.005 | [1] -0.039 | ralimetinib -0.044 | [2] -0.047 | [3] 0.003 | [4] -0.102 | pinometostat -0.108 | [5] 0.11 | [6] -0.094 | [7] 0.152 | [8] -0.062 | [9] 0.005 | [10] 0.094 | Nexturastat A -0.106 | vemurafenib 0.121 | [11] -0.033 | [12] -0.207 | givinostat 0.006 | barasertib -0.028

UBE3D (UniProt Q7Z6J8)
Chain of UniProt Q7Z6J8 (Q7Z6J8 whole entry, looked up): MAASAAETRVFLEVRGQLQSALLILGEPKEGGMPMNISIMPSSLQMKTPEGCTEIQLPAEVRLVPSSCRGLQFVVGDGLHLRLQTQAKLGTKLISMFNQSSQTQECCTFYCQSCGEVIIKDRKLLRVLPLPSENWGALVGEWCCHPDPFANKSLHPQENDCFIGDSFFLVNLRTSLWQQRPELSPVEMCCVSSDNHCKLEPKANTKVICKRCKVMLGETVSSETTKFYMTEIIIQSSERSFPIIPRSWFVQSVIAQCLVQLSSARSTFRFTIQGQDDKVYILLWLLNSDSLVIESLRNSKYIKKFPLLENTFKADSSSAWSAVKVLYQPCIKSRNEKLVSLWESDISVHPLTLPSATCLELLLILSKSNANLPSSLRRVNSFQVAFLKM
inactive: IRAK-1-4 Inhibitor I 0.029 | ibrutinib 0.047 | [1] 0.026 | ralimetinib 0.015 | [2] 0.088 | [3] 0.011 | [4] -0.061 | pinometostat -0.012 | [5] -0.045 | [6] 0.051 | [7] -0.036 | [8] 0.036 | [9] -0.049 | [10] 0.01 | Nexturastat A -0.016 | vemurafenib 0.014 | [11] 0.04 | [12] 0.006 | givinostat -0.075 | barasertib 0.018

XPO5 (UniProt Q9HAV4)
active: [6] -0.204
inactive: IRAK-1-4 Inhibitor I -0.004 | ibrutinib -0.027 | [1] 0.032 | ralimetinib 0.001 | [2] -0.141 | [3] -0.21 | [4] -0.021 | pinometostat -0.01 | [5] 0 | [7] 0.031 | [8] -0.039 | [9] 0.054 | [10] 0.031 | Nexturastat A -0.053 | vemurafenib 0.013 | [11] 0.056 | [12] 0.014 | givinostat -0.029 | barasertib 0.029

USP48 isoform 8 (UniProt Q86UV5)
inactive: IRAK-1-4 Inhibitor I -0.09 | ibrutinib -0.071 | [1] -0.014 | ralimetinib 0.046 | [2] -0.207 | [3] -0.278 | [4] 0.052 | pinometostat 0.008 | [5] 0.003 | [6] -0.101 | [7] 0.128 | [8] -0.094 | [9] -0.054 | [10] 0.119 | Nexturastat A -0.006 | vemurafenib 0.162 | [11] 0.142 | [12] 0.103 | givinostat 0.144 | barasertib 0.14

WDR37 isoform 2 (UniProt Q9Y2I8)
Chain of UniProt Q9Y2I8 (Q9Y2I8 whole entry, looked up): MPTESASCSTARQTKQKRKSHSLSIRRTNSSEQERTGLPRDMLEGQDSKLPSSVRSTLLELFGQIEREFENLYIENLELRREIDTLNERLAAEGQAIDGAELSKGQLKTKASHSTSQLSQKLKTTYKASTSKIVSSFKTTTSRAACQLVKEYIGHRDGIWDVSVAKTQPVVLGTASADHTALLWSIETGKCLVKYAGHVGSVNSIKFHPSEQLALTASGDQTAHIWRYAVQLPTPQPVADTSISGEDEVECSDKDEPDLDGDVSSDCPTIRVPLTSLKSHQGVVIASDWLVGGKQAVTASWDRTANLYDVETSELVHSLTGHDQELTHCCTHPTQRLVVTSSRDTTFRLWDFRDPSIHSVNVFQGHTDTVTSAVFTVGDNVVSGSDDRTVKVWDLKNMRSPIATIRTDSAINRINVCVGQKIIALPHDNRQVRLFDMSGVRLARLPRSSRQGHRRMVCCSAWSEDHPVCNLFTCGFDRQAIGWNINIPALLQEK
inactive: IRAK-1-4 Inhibitor I 0.144 | ibrutinib -0.06 | ralimetinib -0.063 | [2] -0.118 | [3] -0.011 | [4] 0.126 | pinometostat -0.029 | [5] -0.015 | [6] 0.144 | [7] 0.013 | [8] 0.068 | [9] -0.019 | [10] -0.138 | Nexturastat A 0.039 | vemurafenib 0.01 | [11] 0.012 | [12] 0.028 | givinostat -0.018 | barasertib 0.04
active: [1] -0.39

UHRF1BP1 (UniProt Q6BDS2)
active: [3] 0.258
inactive: IRAK-1-4 Inhibitor I 0.007 | ibrutinib 0.023 | [1] -0.034 | ralimetinib -0.067 | [2] 0.097 | [4] 0.03 | pinometostat 0.006 | [5] 0.001 | [6] 0.029 | [7] -0.068 | [8] -0.039 | [9] -0.012 | [10] -0.011 | Nexturastat A 0.043 | vemurafenib -0.035 | [11] -0.043 | [12] -0.022 | givinostat -0.012 | barasertib -0.009

WDR46 (UniProt O15213)
inactive: IRAK-1-4 Inhibitor I -0.159 | ibrutinib 0.099 | [1] 0.15 | ralimetinib 0.175 | [2] 0.066 | [3] 0.192 | [4] 0.154 | pinometostat 0.242 | [5] 0.033 | [6] -0.382 | [7] 0.039 | [8] -0.021 | [9] -0.001 | [10] -0.102 | Nexturastat A 0.216 | vemurafenib -0.135 | [11] -0.026 | [12] 0.136 | givinostat -0.05 | barasertib -0.064

TRMT10C (UniProt Q7L0Y3)
Chain of UniProt Q7L0Y3 (Q7L0Y3 whole entry, looked up): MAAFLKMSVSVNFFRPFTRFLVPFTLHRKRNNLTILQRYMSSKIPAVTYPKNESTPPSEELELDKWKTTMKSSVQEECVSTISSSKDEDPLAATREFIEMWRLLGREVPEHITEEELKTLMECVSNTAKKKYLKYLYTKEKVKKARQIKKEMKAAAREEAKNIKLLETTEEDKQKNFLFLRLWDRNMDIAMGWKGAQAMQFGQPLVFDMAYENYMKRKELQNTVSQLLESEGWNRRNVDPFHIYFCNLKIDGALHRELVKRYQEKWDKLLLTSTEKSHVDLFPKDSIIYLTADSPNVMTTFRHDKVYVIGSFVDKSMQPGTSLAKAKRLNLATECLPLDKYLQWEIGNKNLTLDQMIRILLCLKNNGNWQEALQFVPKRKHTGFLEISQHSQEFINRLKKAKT
inactive: IRAK-1-4 Inhibitor I 0.029 | ibrutinib 0.011 | [1] -0.07 | ralimetinib -0.06 | [2] -0.055 | [3] 0.012 | [4] 0.005 | pinometostat -0.021 | [5] 0.016 | [6] 0.014 | [7] 0.013 | [8] -0.051 | [9] 0.017 | [10] 0.007 | Nexturastat A -0.095 | vemurafenib 0.015 | [11] 0.042 | [12] -0.013 | givinostat -0.022 | barasertib 0.041

VRK2 (UniProt Q86Y07)
Chain of UniProt Q86Y07 (Q86Y07 whole entry, looked up): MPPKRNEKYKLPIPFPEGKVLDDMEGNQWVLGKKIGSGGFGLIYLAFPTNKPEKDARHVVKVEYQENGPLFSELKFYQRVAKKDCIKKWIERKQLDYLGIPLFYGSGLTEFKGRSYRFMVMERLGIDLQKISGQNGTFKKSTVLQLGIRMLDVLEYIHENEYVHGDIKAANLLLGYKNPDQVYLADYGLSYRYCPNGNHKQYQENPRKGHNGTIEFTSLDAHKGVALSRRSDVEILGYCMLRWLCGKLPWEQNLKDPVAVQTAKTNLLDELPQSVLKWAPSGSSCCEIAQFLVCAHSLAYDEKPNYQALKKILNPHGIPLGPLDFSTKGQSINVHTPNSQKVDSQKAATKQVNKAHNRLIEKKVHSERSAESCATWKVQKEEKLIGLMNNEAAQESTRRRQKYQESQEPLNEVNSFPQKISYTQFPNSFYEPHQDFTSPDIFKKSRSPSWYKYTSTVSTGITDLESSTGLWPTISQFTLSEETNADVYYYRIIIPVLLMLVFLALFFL
active: [1] 0.32
inactive: IRAK-1-4 Inhibitor I 0.004 | ibrutinib 0.003 | ralimetinib 0.21 | [2] -0.088 | [3] 0.027 | [4] 0.074 | pinometostat 0.075 | [5] -0.03 | [6] 0.109 | [7] -0.072 | [8] -0.05 | [9] 0.01 | [10] 0.015 | Nexturastat A 0.04 | vemurafenib 0.006 | [11] 0.044 | [12] 0.025 | givinostat 0.03 | barasertib 0.01
